Assay results taken from ChEMBL document CHEMBL3988442, “University of Dundee, Small-Polar-MMV Screening Library” (2021).
About 13,000 (27%) of roughly 48,000 compounds showed an effect of 50% or more. This is one part of the list.

System: Wolbachia pipientis
Assay: Anti-Wolbachia Cell-Based Screen
Type: functional
Design: scale not given: in the data most compounds retested in dose-response had high values
Conditions: 5 µM

Row | SMILES | Percent Effect
1 | O=C(c1cn(CCN2CCCCC2)nn1)N1CCSCC1 | 10.37%
2 | O=C(CCNc1ccc(Br)cn1)NCc1ccncc1 | 2.511%
3 | C1CC(NCc2nc(C3CC3)no2)CN(Cc2noc(C3CC3)n2)C1 (stereo not drawn) | 4.824%
4 | Cc1cccc(C(C(=O)N(C)Cc2ccon2)N(C)C)c1 (stereo not drawn) | 3.369%
5 | Cc1ccc([C@]2(O)CC[C@H]3CN(Cc4ccc(Cl)cc4Cl)C[C@H]32)nc1 | 121.2%
6 | CCOc1c(Cl)cc(/C=C/c2ncc(C(=O)O)s2)cc1OC | 82.8%
7 | Cc1ccc(-c2nc(CNC(C)CCO)[nH]c2-c2ccccn2)cc1 (stereo not drawn) | 0.0278%
8 | COCCN1Cc2ccccc2C2(CCN(C(=O)c3ccno3)CC2)C1 | 106.5%
9 | O=C1COC2(CCN(c3ncccn3)CC2)CN1c1ccsc1 | 18.21%
10 | CCCN1CCN(S(=O)(=O)c2ccccc2OC)[C@H]2CS(=O)(=O)C[C@H]21 | -12.25%
11 | Cc1ccc(CN2CCC3(CC2)CCN(C(=O)c2cccnc2)C3)o1.O=C(O)C(F)(F)F | 93.46%
12 | Cc1nc2n(n1)CC(NCC(=O)NCCCOC(C)C)CC2 (stereo not drawn) | -9.274%
13 | COc1ccc2c(c1)nc1n2[C@@H](CNCc2ncccc2C)COC1 | -5.483%
14 | Cc1ccc(N2CCCC3(COCCN(c4nccs4)C3)C2)nn1.O=C(O)C(F)(F)F.O=C(O)C(F)(F)F (stereo not drawn) | -0.6863%
15 | CN(Cc1ccccc1)CC(C)(C)NC(=O)c1ccc(C(N)=O)cn1 | 12.65%
16 | CCc1nc2c(c(NCc3cc(-c4cccnc4)no3)n1)CCNCC2 | 11.03%
17 | Cn1ccnc1CN1CCN(c2ncnc3ccsc23)CC1 | 8.989%
18 | NC(=O)c1ccc(N2CCCCC2)c(NC(=O)c2ccc(Br)cc2)c1 | 7.886%
19 | N[C@@H]1c2ccccc2C2(CCN(C(=O)c3ccc(CO)o3)CC2)[C@H]1O | 13.24%
20 | COc1ccc(F)cc1C(=O)Nc1nnc(C)s1 | 1.67%
21 | Cc1csc(CNC(=O)N2CCCC(c3nncn3C)C2)n1 (stereo not drawn) | 102.5%
22 | O=C1NC2(CCc3ccccc31)CCN(C(=O)c1ccncc1)C2 (stereo not drawn) | 94.99%
23 | CC(COc1ccccc1)NS(C)(=O)=O (stereo not drawn) | -8.999%
24 | CSc1nccc(N2C[C@@H](CN3CCCCC3)[C@@H](CO)C2)n1 | 104.9%
25 | Cc1nc(-c2cccc(N3CCC(NC4CCOCC4)CC3)c2)cs1 | -8.689%
26 | CN(C)C(=O)N1Cc2nnn(CC3CC3)c2C(COCC2CC2)C1 (stereo not drawn) | 117.2%
27 | CC(C)C(NC(=O)N1CCN(c2ccc(Cl)cc2)CC1)C(=O)NC1CC1 (stereo not drawn) | 0.3878%
28 | CCCc1nc(CN(CC)C(=O)c2ccc3[nH]cnc3c2)no1 | -17.17%
